{"source": "PubChem BioAssay (Tox21)", "note": "“And” between values parts separate entries of the source, which are not always exact repeats. Identical values can stand only once. Inconclusive results are not listed. Entries that show only a call come without a potency. Some compounds were tested as several samples or in several runs, with calls that do not always agree. The source made the active and inactive calls. The call rests on the fitted dose curve. Potency means the concentration at half of the fitted maximal effect.", "data": [{"target": "Acetylcholinesterase (Homo sapiens) (UniProt P22303)", "sequence (P22303 whole entry, looked up)": "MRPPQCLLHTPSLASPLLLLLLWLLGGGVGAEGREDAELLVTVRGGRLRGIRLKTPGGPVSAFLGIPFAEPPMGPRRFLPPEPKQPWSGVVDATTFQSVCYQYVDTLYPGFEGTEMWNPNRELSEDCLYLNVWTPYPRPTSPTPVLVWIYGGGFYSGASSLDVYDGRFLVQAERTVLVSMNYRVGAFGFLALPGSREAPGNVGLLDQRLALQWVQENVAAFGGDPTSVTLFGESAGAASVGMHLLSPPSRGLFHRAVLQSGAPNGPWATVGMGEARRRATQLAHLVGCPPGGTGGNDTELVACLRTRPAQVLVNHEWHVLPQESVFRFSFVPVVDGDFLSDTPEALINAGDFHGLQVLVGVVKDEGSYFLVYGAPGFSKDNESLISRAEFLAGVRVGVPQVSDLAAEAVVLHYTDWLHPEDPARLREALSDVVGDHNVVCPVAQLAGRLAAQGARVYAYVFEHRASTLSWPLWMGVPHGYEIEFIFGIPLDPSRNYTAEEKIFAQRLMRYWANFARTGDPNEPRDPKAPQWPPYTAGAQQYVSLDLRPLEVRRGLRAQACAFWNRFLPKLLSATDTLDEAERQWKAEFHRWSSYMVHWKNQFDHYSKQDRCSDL", "experiment": "Acetylcholinesterase (AChE) small molecule antagonists: fluorescence cell-based qHTS assay (AID 1347398); further: nearly all actives have a fitted effect of over 50% in size", "conditions": "SH-SY5Y cells; Potency: AChE activity; series mostly up to 115 µM; activity change, negative = inhibition: at the top concentration", "from_the_text": "National Center for Advancing Translational Sciences [NCATS]\nDivision of Preclinical Innovation [DPI]\nU.S. Environmental Protection Agency [EPA]\nNational Institutes of Environmental Health Sciences [NIEHS]\nNational Toxicology Program [NTP]\nU.S. Food and Drug Administration [FDA]\nAcetylcholinesterase (AChE) is the primary cholinesterase in the body that hydrolyzes a key neurotransmitter, acetylcholine. Inhibition of AChE activity can lead to neurotoxicity. Known inhibitors of AChE include organophosphorous pesticides (OP), chemical warfare agents, drugs, and various phytochemicals.\nA homogenous cell-based assay using Amplitetrade mark Fluorimetric Acetylcholinesterase Assay Kit *Green Fluorescence* (AAT Bioquest, Sunnyvale, CA) was used to evaluate the chemicals in the Tox21 10K library that inhibit AChE activity. The assay uses Thiolite Green to quantify the thiocholine produced from the hydrolysis of acetylthiocholine by AChE from the SH-SY5Y cells. AChE can hydrolyze acetylthiocholine to create thiocholine. Thiolite Green is fluorescent when reacting with thiocholine. It has spectral properties similar to those of fluorescein. The fluorescence intensity of Thiolite Green is used to measure AChE activity. Its signal can be easily read by a fluorescence microplate reader at Ex/Em = 490/520 nm.\nTox21 Assay Protocol Summary:\nFor cell-based AChE assay, 2,000 SH-SY5Y cells in 4 uL/well were dispensed into black, clear-bottom 1536-well plates using a Multidrop Combi (Thermo Scientific) dispenser. The assay plates were incubated overnight at 37 C to allow cells to attach to the wells, followed by the transfer of 23 nL compound or DMSO (vehicle control) by a Pintool station (Wako Automation, CA). The plates were incubated for 30 min at 37 C and 5% CO2, followed by the addition of 4 uL of detection cocktail solution (ThioliteGreen, acetylthiocholine) into each well using Flying Reagent Dispenser (Beckman Coulter, CA) and then following 40 min incubation at room temperature. Fluorescent intensity (Ex/Em = 490/520 nm) was measured using an Envision plate reader (PerkinElmer, MA).", "values": [{"smiles": "CCOP(=S)(OCC)Oc1ccc2c(C)c(Cl)c(=O)oc2c1", "Potency": "12.8 µM (active) and 25.2 µM (active) and inactive"}, {"smiles": "O=c1[nH]c(=O)n(Cl)c(=O)n1Cl", "Potency": "inactive"}, {"smiles": "Cc1cc(Cl)ccc1OCC(=O)O", "Potency": "inactive"}, {"smiles": "O=C(O)c1nc(Cl)ccc1Cl", "Potency": "inactive"}, {"smiles": "CCC[N+]1(C)CCCCC1", "Potency": "inactive"}, {"smiles": "CCCC[N+]1(C)CCCCC1", "Potency": "inactive"}, {"smiles": "Nc1ccc(Cl)cc1", "Potency": "inactive"}, {"smiles": "O=C(O)CCl", "Potency": "inactive"}, {"smiles": "COP(=O)(OC)OC=C(Cl)Cl", "activity change, negative = inhibition": "-24.7% (inactive)"}, {"smiles": "CC[n+]1ccccc1", "Potency": "inactive"}, {"smiles": "CCCCCCCCCCCCCC[P+](CCCCCC)(CCCCCC)CCCCCC", "Potency": "35.7 µM (active) and 71.6 µM (active) and inactive"}, {"smiles": "CC[N+]1(C)CCCC1", "Potency": "inactive"}, {"smiles": "CC(=O)[O][Hg][c]1ccccc1", "Potency": "62.7 µM (active) and 56.4 µM (active)"}, {"smiles": "O=P1(N(CCCl)CCCl)NCCCO1", "note": "(stereo not drawn)", "Potency": "inactive"}, {"smiles": "CCCCCCCCCCCC(=O)O", "Potency": "inactive"}, {"smiles": "O=[N+]([O-])c1ccccc1O", "Potency": "inactive"}, {"smiles": "Oc1ccccc1-c1ccccc1", "Potency": "inactive"}, {"smiles": "CNC", "Potency": "inactive"}, {"smiles": "C[N+](C)(C)Cc1ccccc1", "Potency": "inactive"}, {"smiles": "O=C(O)C(Cl)(Cl)Cl", "Potency": "inactive"}, {"smiles": "O=C(O)COc1ccc(Cl)cc1Cl", "Potency": "inactive"}, {"smiles": "Cc1cc(-c2ccc(N)c(C)c2)ccc1N", "Potency": "inactive"}, {"smiles": "CC(Cl)(Cl)C(=O)O", "Potency": "inactive"}, {"smiles": "CCCn1cc[n+](C)c1", "Potency": "inactive"}, {"smiles": "CCC(=O)C(CC(C)N(C)C)(c1ccccc1)c1ccccc1", "note": "(stereo not drawn)", "activity change, negative = inhibition": "-15.4% [at 53.7 µM] (inactive)"}, {"smiles": "C=CCOC(Cn1ccnc1)c1ccc(Cl)cc1Cl", "note": "(stereo not drawn)", "activity change, negative = inhibition": "-18.1% [at 53.7 µM] (inactive)"}, {"smiles": "CCn1cc[n+](C)c1C", "Potency": "inactive"}, {"smiles": "O=C(O)C(Cl)Cl", "Potency": "inactive"}, {"smiles": "OCCOc1ccccc1", "Potency": "inactive"}, {"smiles": "C[C@]12CCC(=O)C=C1CC[C@@H]1[C@@H]2CC[C@]2(C)C(=O)CC[C@@H]12", "activity change, negative = inhibition": "-22.9% [at 53.7 µM] (inactive)"}, {"smiles": "CCCCCCCCCCn1cc[n+](C)c1", "Potency": "35.7 µM (active) [middle of 6 runs]"}, {"smiles": "Nc1ccc(-c2ccc(N)c(Cl)c2)cc1Cl", "Potency": "inactive"}, {"smiles": "C1CCC(NC2CCCCC2)CC1", "Potency": "inactive"}, {"smiles": "Nc1ccc(-c2ccc(N)cc2)cc1", "Potency": "inactive"}, {"smiles": "CCCCCCCCCCCCOS(=O)(=O)O", "Potency": "inactive"}, {"smiles": "COCC(=O)N(c1c(C)cccc1C)C(C)C(=O)OC", "note": "(stereo not drawn)", "Potency": "inactive"}, {"smiles": "O=c1nc(O)n(Cl)c(=O)n1Cl", "Potency": "inactive"}, {"smiles": "CCNc1nc(Cl)nc(NCC)n1", "Potency": "inactive"}]}]}
